Structures can show the parent of a compound that is named as a salt.
System: hN + hpA co-culture (H1 iNGN2 human neurons + human primary astrocytes)
Assay: presynaptic density (SYNAPSIN1 puncta per MAP2 neurite area), Z-score vs DMSO controls; higher = more presynaptic puncta (synapse-promoting)
Conditions: 3 µM; 72 h
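Further: immunostained co-cultures imaged by high-content microscopy, Z-score per plate against mean and SD of 0.1% DMSO wells, compounds added on differentiation day 18, analysed day 21.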

Row | SMILES | presynaptic density (Z-score)
1 | COc1cc2c(N3CCN(C(=O)Nc4ccc(OC(C)C)cc4)CC3)ncnc2cc1OCCCN1CCCCC1 | -0.158
2 | O=C(Nc1ccccc1)N1CCN(c2nc(-c3ccccc3)ns2)CC1 | -0.242
3 | O[C@@H](COc1cccc2ncccc12)CN1CCN(C2c3ccccc3[C@@H]3[C@H](c4ccccc42)C3(F)F)CC1 (stereo partly drawn) | -1.51
4 | COc1ccnc2[nH]cc(C(=O)C(=O)N3CCN(C(=O)c4ccccc4)C[C@H]3C)c12 | 0.386
5 | CC1C(=O)OC2C(O)C34C5CC(C(C)(C)C)C36C(OC(=O)C6O)OC4(C(=O)O5)C12O (stereo not drawn) [Ginkgolide B] | -0.504
6 | COc1ccc2cc(-c3nc(-c4ccc([S+](C)[O-])cc4)[nH]c3-c3ccncc3)ccc2c1 (stereo not drawn) [Tie2 kinase inhibitor] | -0.787
7 | COc1ccc(-n2nc(C(N)=O)c3c2C(=O)N(c2ccc(N4CCCCC4=O)cc2)CC3)cc1 [Apixaban] | 0.0881
8 | Cc1nc(C(=O)NCC(=O)O)c(O)c2ccc(Oc3ccccc3)cc12 | 0.792
9 | Cc1[nH]c2ccccc2c1CCNCc1ccc(/C=C/C(=O)NO)cc1 [Panobinostat (LBH589)] | 4.81
10 | O=C(O)/C=C/c1ccc(Cn2ccnc2)cc1 [Ozagrel HCl] | -0.679
11 | COc1cc2ncnc(Nc3ccc(Cl)cc3F)c2cc1OC | -0.982
12 | N#CC[C@H](C1CCCC1)n1cc(-c2ncnc3[nH]ccc23)cn1 | 0.202
13 | O=C(Nc1cc(C(F)(F)F)cc(C(F)(F)F)c1)c1cc(Cl)ccc1O | -3.05
14 | C=C1C(=O)O[C@H]2[C@H]1CC/C(C)=C/CC[C@@]1(C)O[C@@H]21 [(-)-Parthenolide] | -0.888
15 | CC(C(O)c1ccc(O)cc1)N1CCC(Cc2ccccc2)CC1 (stereo not drawn) [Ifenprodil Tartrate_Selleck] | -0.233
16 | c1ccc(CC2=NCCN2)cc1 [Tolazoline HCl] | -0.161
17 | C[C@@H]1C(=O)O[C@H]2C[C@@]34[C@H]5C[C@@H](C(C)(C)C)[C@]36[C@@H](OC(=O)[C@@H]6O)O[C@@]4(C(=O)O5)[C@]21O | -0.498
18 | CCOC(=O)NCCCC(=O)NCCc1ccccc1 | -0.656
19 | Cc1ccccc1C(=O)Nc1ccc(C(=O)N2CCCC(O)c3cc(Cl)ccc32)c(C)c1 (stereo not drawn) [Tolvaptan] | 0.77
20 | COc1ccc(C2CNC(=O)C2)cc1OC1CCCC1 (stereo not drawn) [Rolipram] | -0.353
21 | CC(NC(=O)c1ccccc1N=Cc1c(O)ccc2ccccc12)c1ccccc1 (stereo not drawn) | 0.165
22 | CC[C@H](NC(=O)[C@H](C)NC)C(=O)N1C[C@@H](O)C[C@H]1Cc1c(-c2[nH]c3cc(F)ccc3c2C[C@@H]2C[C@H](O)CN2C(=O)[C@H](CC)NC(=O)[C@H](C)NC)[nH]c2cc(F)ccc12 [Birinapant] | 0.314
23 | COc1cc(F)c(F)c(Nc2ccc(I)cc2F)c1NS(=O)(=O)C1(CC(O)CO)CC1 (stereo not drawn) [Refametinib (RDEA119] | 0.433

— the supplement of paper PMC10121225
